High-throughput results (PubChem)
3CLpro inhibitor – SARS-CoV 3CLpro protease inhibition; 290,000 compounds, 0.14% hits; recombinant SARS-CoV 3CLpro, quenched FRET peptide cleavage; inhibition, % at 6 µM; in the data active = inhibition above about 12%
RecA splice inh – inhibitors of M. tuberculosis RecA intein splicing; P9WHJ3; inhibition, % (concentration not given with the values); 290,000 compounds, 0.75% hits; AID 2221; cell-free RecA intein splicing, fluorescence; in the data active = inhibition above about 30%;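 also: 0% = vehicle wells and 100% = reference inhibitor control wells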
Target sequence (P9WHJ3 whole entry, looked up, canonical isoform): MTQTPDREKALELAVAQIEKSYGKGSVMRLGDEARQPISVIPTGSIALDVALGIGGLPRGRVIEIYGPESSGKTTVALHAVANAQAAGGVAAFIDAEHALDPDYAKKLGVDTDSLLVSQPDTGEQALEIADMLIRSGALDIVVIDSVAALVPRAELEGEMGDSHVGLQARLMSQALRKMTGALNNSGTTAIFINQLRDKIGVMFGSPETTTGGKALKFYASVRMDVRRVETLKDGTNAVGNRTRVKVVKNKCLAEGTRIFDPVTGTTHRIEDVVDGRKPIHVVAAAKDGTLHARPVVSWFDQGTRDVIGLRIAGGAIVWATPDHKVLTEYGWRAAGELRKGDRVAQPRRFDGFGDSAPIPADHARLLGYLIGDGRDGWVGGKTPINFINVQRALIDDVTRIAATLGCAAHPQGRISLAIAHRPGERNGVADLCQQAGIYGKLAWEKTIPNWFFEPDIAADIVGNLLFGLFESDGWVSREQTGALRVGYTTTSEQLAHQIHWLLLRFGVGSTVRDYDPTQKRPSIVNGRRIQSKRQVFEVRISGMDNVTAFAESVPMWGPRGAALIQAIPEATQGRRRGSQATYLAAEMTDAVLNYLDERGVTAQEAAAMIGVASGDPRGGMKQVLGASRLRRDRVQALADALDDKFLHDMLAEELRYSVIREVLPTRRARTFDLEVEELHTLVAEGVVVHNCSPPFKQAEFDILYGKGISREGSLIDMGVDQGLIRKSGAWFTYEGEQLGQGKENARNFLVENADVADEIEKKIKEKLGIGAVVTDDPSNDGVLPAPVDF
VHR inh abs – DUSP3 (human) phosphatase inhibition | recombinant VHR phosphatase, pNPP absorbance | 290,000 compounds, 0.52% hits | P51452 | AID 1654 | inhibition, % at 13.3 µM; in the data active = inhibition above about 50%
CCHFV vOTU inh – blocks the CCHF virus ovarian tumor domain protease | 370,000 compounds, 0.55% hits | AID 651958 | inhibition, % at 11.5 µM | CCHFV vOTU protease, Pep-AMC fluorescence; in the data active = inhibition above about 30%; also: 0% = vehicle wells with enzyme and 100% = no enzyme wells
* marks the source's active call; other numbers are inactive results; . = no result given. Shown are actives, neighbours in structure and some others; about 1.5% of the full set was active somewhere.

SMILES	3CLpro inhibitor	RecA splice inh	VHR inh abs	CCHFV vOTU inh
Cc1cc2n(n1)C(c1ccc3c(c1)OCO3)Nc1c(C)cccc1-2 (stereo not given)	3.5	7.2	10.9	-14.7
Cc1cccc(NS(=O)(=O)c2cccc3nsnc23)c1	-0.9	1.2	20.5	10.5
COC(=O)c1ccccc1NC(=O)c1nc(S(=O)(=O)Cc2ccccc2)ncc1Cl	-6.7	2.4	5.5	12.9
Cc1c(C(=O)N/N=C/C(C)C)[nH]c2ccc([N+](=O)[O-])cc12	-4.6	0.9	55.6*	2.9
COc1ccccc1/C=C(/CC(=O)NCc1ccc(F)cc1)c1nc2ccccc2s1	1.2	5.0	1.7	21.7
COc1ccc(OC)c(/C=C/C(=O)N2C(=O)c3cccc(N)c3C2=O)c1	-4.4	-87.4	5.4	-24.2
CCCCNC(=O)CCCCCn1c(=O)[nH]c2cc(OC)c(OC)cc2c1=O	2.8	0.8	22.4	-7.4
CCOc1cc(C2C(C#N)=C(N)OC(C)=C2C(C)=O)cc(Br)c1O (stereo not given)	-0.8	0.2	50.0*	-13.4
O=C1c2ccccc2C(c2nnnn2-c2ccc3c(c2)OCCO3)N1CCCN1CCOCC1 (stereo not given)	.	.	.	3.2
COc1ccc(N(C(=O)COc2cccc(C)c2)S(=O)(=O)c2ccc(C)cc2)cc1	3.0	52.4*	18.0	-0.4
N#C/C(=C\c1cccnc1)C(=O)NC1CCCCC1	5.0	7.6	4.7	-19.5
COc1ccccc1CN1CCCC(CN(CCN(C)C)C(=O)c2ccc(C)cc2)C1 (stereo not given)	-1.4	-0.6	51.3*	-0.7
COc1cc(NC(=O)CCc2nnc3ccc(N4CCN(C)CC4)nn23)cc(OC)c1	-6.0	-0.3	52.1*	-6.8
O=C(ONc1ccc(N=NC(=O)c2ccccc2O)cc1)c1ccccc1	2.1	0.2	52.1*	7.8
CCc1cc(C(=O)N2CCCC(CCC(=O)N3CCN(c4ccccn4)CC3)C2)no1 (stereo not given)	0.8	-0.3	11.1	21.3
Cc1ccc(C2(CCNCc3ccc(N(C)C)cc3)CCOC(C(C)C)C2)cc1 (stereo not given)	1.1	3.9	57.4*	17.5
O=C(O)c1ccc([N+](=O)[O-])cc1-c1cc([N+](=O)[O-])ccc1C(=O)O	.	.	.	1.2
Cc1cc(NS(=O)(=O)c2ccc(NC(=O)Cc3ccc(Cl)c(Cl)c3)cc2)on1	.	.	.	25.6
CN(C)C1CN(Cc2cn(Cc3ccc(Cl)cc3)nn2)S(=O)(=O)C1 (stereo not given)	.	.	.	4.7
CC1CCCCN1CCCNC(=O)c1nn(C)c2c1CS(=O)(=O)c1ccccc1-2 (stereo not given)	6.0	-0.3	59.1*	0.9
CCC(C)(C(=O)NC1CCCC1)N(C(=O)CNC(=O)c1ccccc1)c1c(C)n(C)n(-c2ccccc2)c1=O (stereo not given)	-1.5	0.5	4.0	16.6
Cc1c(C#N)c(NC(=O)CCl)n(Cc2ccccc2)c1C	-2.0	43.7*	17.9	-2.5
Cn1c(O)c(/C=C/C=Nc2ccccc2)c(=O)n(C)c1=S	0.4	-2.9	53.8*	7.0
Cc1cccnc1NC(=O)C1CCCN(S(=O)(=O)c2ccc3c(c2)oc(=O)n3C)C1 (stereo not given)	-4.6	-1.4	19.0	-5.8
CCCSc1nnc2nc3c(nn12)c1ccccc1n3C	-3.3	-0.4	19.3	9.2
SMILES	3CLpro inhibitor	RecA splice inh	VHR inh abs	CCHFV vOTU inh
COc1cc(CNCCc2c[nH]c3ccccc23)cc(OC)c1OC	.	.	.	-2.8
O=C1CC(NS(=O)(=O)c2cc(F)ccc2F)CN1c1cccc(F)c1 (stereo not given)	.	-1.2	.	-1.8
CN(CC(=O)Nc1ccc(F)cc1)C(=O)COC(=O)c1ccc(-c2ccccc2)cc1	.	-0.7	.	-3.5
O=C(NCc1ccc(F)cc1)C1CCCN1C(=O)Nc1ccccc1 (stereo not given)	-5.2	1.8	59.1*	-1.3
CN(CC#Cc1ccccc1)C(N)=NC(=O)/C=C/c1cccc(C(F)(F)F)c1	.	.	.	12.5
CCc1[nH]nc2c1C(c1cccnc1)C(C#N)=C(N)O2 (stereo not given)	-7.4	44.8*	-2.4	4.2
CCOc1ccccc1Nc1nnc(SCC(=O)NC(=O)c2cccn2C)s1	4.2	-0.8	8.5	6.1
Fc1ccc(-c2ccc3c(n2)CCCN3Cc2ccccc2C(F)(F)F)cc1	.	.	.	3.9
COC(=O)c1cc(NC(=O)CN(c2ccccc2OC)S(=O)(=O)c2ccccc2)ccc1Cl	13.4*	3.9	6.2	5.2
CCC(C(=O)NCCCN1CC(C)CC(C)C1)n1ncn2c(cc3occc32)c1=O (stereo not given)	-3.5	3.0	57.7*	-4.9
Cc1ccc(S(=O)(=O)n2ccc(-c3ccc(OCc4c(F)cccc4Cl)cc3)n2)cc1	-2.0	2.9	52.9*	-12.6
CCC1CCCCN1S(=O)(=O)c1ccc(NC(=O)c2ccncc2)cc1 (stereo not given)	11.2	1.1	2.5	-7.6
COc1ccc(CNS(=O)(=O)c2ccc(-c3cc(C)no3)cc2)cc1	0.4	-3.4	59.8*	12.3
